Source: PubChem BioAssay (NCI)
Compounds without any hit were thinned out: in the full panel of roughly 79,000, 15% have a hit. Rule as the data show it: active = growth inhibition above about 70%; inactive = the rest.

How the values were obtained:
[1] = NCI Yeast Anticancer Drug Screen. Data for the rad50 strain (AID 155);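 also: 0% = growth of vehicle-only cultures of the same strain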; details: S. cerevisiae rad50 strain growth inhibition; at 50.0 µM; hits give high values
Procedure, shortened: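 Readout: growth inhibition relative to vehicle-treated cultures. Compound exposure was carried out in a genetically defined yeast strain deficient in DNA damage repair.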

[2] = NCI Yeast Anticancer Drug Screen. Data for the mec2-1 strain (AID 157); details: S. cerevisiae mec2-1 strain, at 50.0 µM, hits give high values
Procedure, shortened: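 Yeast mec2-1 mutant treated with compound. Readout: growth inhibition vs vehicle controls.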

[3] = NCI Yeast Anticancer Drug Screen. Data for the sgs1 mgt1 strain (AID 161);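 also: 0% = growth of cultures given vehicle only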; details: S. cerevisiae sgs1 mgt1 strain, at 50.0 µM, hits give high values
Procedure, shortened: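 Genetically altered yeast, compound exposure, growth inhibition relative to vehicle.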

[4] = NCI Yeast Anticancer Drug Screen. Data for the cln2 rad14 strain (AID 165);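 also: 0% = growth equal to vehicle treated cultures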; details: S. cerevisiae cln2 rad14 strain, at 50.0 µM, hits give high values
Procedure, shortened: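 cln2 rad14 yeast strain; compound exposure; growth inhibition read vs vehicle controls.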

[5] = NCI Yeast Anticancer Drug Screen. Data for the bub3 strain (AID 167); details: S. cerevisiae bub3 mutant strain, at 50.0 µM, hits give high values
Procedure, shortened: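 Readout: yeast growth inhibition, expressed relative to vehicle-only wells. The test organism is a mutant strain from a panel with lesions in DNA repair or checkpoint genes.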

[6] = NCI Yeast Anticancer Drug Screen. Data for the mlh1 rad18 strain (AID 175); details: S. cerevisiae mlh1 rad18 strain growth inhibition; at 50.0 µM; hits give high values
Procedure, shortened: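 Yeast w/ defined DNA-repair lesions; compound exposure; growth vs vehicle controls → % inhibition.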

Measured: growth inhibition

CCCn1c(CC)nc([N+](=O)[O-])c1Sc1ncn[nH]1
inactive: [1] -14.7% | [2] -23.1% | [3] -7.1% | [4] 9.1% | [5] -5.6% | [6] -11.5%

O=c1[nH]c(Nc2cccc(Br)c2)nc2nc[nH]c12
inactive: [1] -53.2% | [2] -8.65% | [3] -23.9% | [4] -45.4% | [5] -5.9% | [6] -37.5%

Cc1ncc([N+](=O)[O-])n1CCNC(=O)CCC(=O)NCCCn1ccnc1[N+](=O)[O-]
inactive: [1] -16.1% | [2] -22.9% | [3] -1.45% | [4] 21.7% | [5] -31.8% | [6] 14.9%

Cc1ccccc1-n1c(C)nc2cc(NCC(=O)c3ccccc3)ccc2c1=O
inactive: [1] 32.9% | [2] -9.8% | [3] -2.3% | [4] -0.5% | [5] -1.6% | [6] 4%

C/C=C\COC(=O)C(C)OC(=O)OCC (stereo unspecified)
inactive: [1] 14.2% | [2] 11.8% | [3] 4.85% | [4] 5.75% | [5] -0.65% | [6] 0.5%

COc1cc(OC)c(NC(=O)Nc2ccc([N+](=O)[O-])cc2OC)cc1Cl
inactive: [1] -21.6% | [2] -17.6% | [3] -7.15% | [4] -49.1% | [5] 1.25% | [6] -7.2%

Cc1ccc2cccc(OC(=O)Nc3cc(Cl)c(Cl)cc3Cl)c2n1
inactive: [1] -5.7% | [2] -17.8% | [3] 4.5% | [4] -4.8% | [5] -14.2% | [6] 3.9%

CC(C)(C)C(=O)Cn1nnnc1C(=O)C(C)(C)C
inactive: [1] -10.7% | [2] -35.5% | [3] -15.8% | [4] -36.9% | [5] -5.85% | [6] -19.4%

CCn1c(C)nc([N+](=O)[O-])c1Sc1ncn[nH]1
inactive: [1] 10.2% | [2] -10.3% | [3] 11.2% | [4] 5.1% | [5] -7.05% | [6] -59.7%

COC(=O)Nc1nc2c(OC)c(OC)c(OC)cc2[nH]1
inactive: [1] -5.15% | [2] -6.75% | [3] -3.95% | [4] -17.9% | [5] -18.6% | [6] -17.1%

CC(C)(C)C1=NC(S)NC(CCC(=O)Nc2ccccc2[N+](=O)[O-])=C1 (stereo unspecified)
inactive: [1] 0.4% | [2] -8.85% | [3] -0.4% | [4] 14.2% | [5] 8.05% | [6] -7.4%

C=CCOC(=O)NC1C(OC(C)[C@@H](NC(=O)OCc2ccccc2)C(=O)OC(C)(C)C)OC(COC(C)=O)C(OC(C)=O)C1OC(C)=O (stereo partly specified)
inactive: [1] -26.9% | [2] -23.8% | [3] -16.4% | [4] 22.1% | [5] -1.55% | [6] -4.15%

Cn1c(N)c(N=Cc2ccc(Cl)cc2)c(=O)n(C)c1=O
inactive: [1] -9.2% | [2] 2.35% | [3] -5.5% | [4] -16.5% | [5] -7.75% | [6] -7.4%

N#Cc1c(C(=O)NN)c2c(-c3ccc4ccccc4c3)n[nH]c(=O)c2[nH]c1=O
inactive: [1] 20.4% | [2] 23.4% | [3] 30.4% | [4] 4.1% | [5] 7.1% | [6] 42.9%

Cc1ccc(S(=O)(=O)N2CCSCCSCCSCCSCC2)cc1
inactive: [1] -1.3% | [2] -0.1% | [3] 7.1% | [4] 10.6% | [5] -8.9% | [6] -39.1%

CN(C)CCCN1N=Nc2cccc3cccc1c23
inactive: [1] 1.75% | [2] 8.25% | [3] -14.3% | [4] 11.7% | [5] 15.2% | [6] 20.1%

O=C(Cn1cc(I)c(C(=O)NCC(O)CO)n1)NCC(O)CO (stereo unspecified)
inactive: [1] -2.2% | [2] -8.7% | [3] -8.4% | [4] 26.9% | [5] -5.9% | [6] -9.25%

CN(C)Cc1cn(C[Si](C)(C)C)c2ccccc12
inactive: [1] 18.6% | [2] -3.25% | [3] 7.7% | [4] 0.35% | [5] 3.75% | [6] 13.2%

CC(CO)(CO)Nc1ncnc2ccccc12
inactive: [1] -4.5% | [2] -12% | [3] -30.9% | [4] -26.4% | [5] -36.9% | [6] 9.7%

O=C(NNC(=O)c1ccc(Cl)c(Cl)c1)c1ccc(Cl)c(Cl)c1
inactive: [1] -37.9% | [2] -56.5% | [3] -25.1% | [4] 6.15% | [5] -16.4% | [6] -33.1%

CN(C)C=Nc1ccn(CCO)c(=O)n1
inactive: [1] 21.6% | [2] -16.9% | [3] 23.6% | [4] 19.1% | [5] 21.9% | [6] 33.2%
